Experimental data taken from PMC5540273 (PLoS ONE, 2017).
Where “and” joins values, the source holds several entries; their conditions need not be identical. Equal values may be shown once. Read-outs that look alike come from different tables or passages of the source.

Key:
MST1 = test system: T1, MST1; details: concentration: 1 μM, replicates: in singlicate, n = 1
T1 construct: gene STK4

MST2 = test system: T2, MST2; details: concentration: 1 μM, replicates: in singlicate; n = 1
T2 construct: gene STK3

MST3 = test system: T3, MST3; details: concentration: 1 μM, replicates: in singlicate, n = 1
T3 construct: gene STK24

MST4 = details: concentration: 1 μM, replicates: in singlicate, n = 1
MTOR = details: concentration: 1 μM, replicates: in singlicate, n = 1
MUSK = details: concentration: 1 μM, replicates: in singlicate, n = 1
MYLK2 = details: concentration: 1 μM, replicates: in singlicate, n = 1
MYLK4 = details: concentration: 1 μM, replicates: in singlicate, n = 1
MYLK = details: concentration: 1 μM, replicates: in singlicate, n = 1
MYO3A = details: concentration: 1 μM, replicates: in singlicate, n = 1
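Note: KINOMEscan kinase panel screen.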

Structure (SMILES) | %Inh (MST1; 1 µM) | %Inh (MST2) | %Inh (MST3; 1 µM) | %Inh (MST4; 1 µM) | %Inh (MTOR; 1 µM) | %Inh (MUSK) | %Inh (MYLK2; 1 µM) | %Inh (MYLK4; 1 µM) | %Inh (MYLK; 1 µM) | %Inh (MYO3A; 1 µM) | %Inh (MST1) | %Inh (MST3) | %Inh (MST4) | %Inh (MTOR) | %Inh (MYLK2) | %Inh (MYLK4) | %Inh (MYLK) | %Inh (MYO3A) | %Inh (MUSK; 1 µM)
CC(C)(CN)c1nc(-c2ccc(Cl)c(O)c2)c(-c2ccncc2)[nH]1.O=C(O)C(F)(F)F [SB-477794] | 0% and 11% | 0% | 0% and 1% | 11% and 1% | 35% and 17% | 0% | 0% and 5% | 0% and 6% | 1% and 21% | 25% and 59% | – | – | – | – | – | – | – | – | –
O=C(c1ccc(-c2cc(-c3c[nH]nc3-c3ccccn3)ccn2)cc1)N1CCOCC1 [GW812171] | – | 0% | – | – | – | 0% | – | – | – | – | 4% | 0% | 0% | 17% | 0% | 26% | 0% | 6% | –
COCCNC(=O)c1ccc(-c2cc(C(=O)NC3CC3)cc(F)c2C)cc1 [GW868318] | – | 24% | – | – | – | 28% | – | – | – | – | 17% | 3% | 38% | 0% | 1% | 5% | 29% | 5% | –
N#Cc1ccc(-c2cc(-c3c[nH]nc3-c3ccccn3)ccn2)cc1 [GW693028] | – | 0% | – | – | – | 0% | – | – | – | – | 4% | 0% | 0% | 14% | 0% | 0% | 8% | 15% | –
Cc1c(Cn2c(C)nn3c(=O)cc(N4CCOC(C)C4)nc23)cccc1C(F)(F)F (stereo not drawn) [GSK2344444] | – | 0% | – | – | – | 0% | – | – | – | – | 0% | 2% | 0% | 28% | 8% | 1% | 0% | 7% | –
Cc1c2ccc(N(C)c3ccnc(Nc4cccc(S(N)(=O)=O)c4)n3)cc2nn1Cc1ccccc1.Cl.Cl [GW787226] | – | 13% | – | – | – | 33% | – | – | – | – | 32% | 0% | 0% | 0% | 0% | 0% | 0% | 0% | –
Fc1ccc(-c2ncn(CCCN3CCOCC3)c2-c2ccccn2)cc1 [SB-211742] | – | 32% | – | – | – | 0% | – | – | – | – | 2% | 9% | 0% | 27% | 3% | 0% | 0% | 0% | –
COc1cc2c(cc1OC[C@@H](O)CO)ncc1c3ccc(C#N)cc3[nH]c21 | – | 67% | – | – | – | 0% | – | – | – | – | 0% | 11% | 12% | 52% | 44% | 99% | 3% | 0% | –
NCCNS(=O)(=O)c1ccc(-c2ccnc3[nH]ccc23)cc1 [GSK977617] | 26% and 0% | 0% | 27% and 17% | 13% and 0% | 29% and 12% | – | 75% and 42% | 99.9% and 99.7% | 74% and 59% | 37% and 16% | – | – | – | – | – | – | – | – | 30% and 35%
COc1ccc(COc2cc(-n3cnc4ccccc43)sc2C(N)=O)cc1 [GSK1024304] | – | 0% | – | – | – | 14% | – | – | – | – | 0% | 0% | 0% | 0% | 0% | 0% | 0% | 0% | –
CCc1nc(-c2cccc(C)c2)c(-c2ccnc(NCc3ccccc3)c2)s1 | – | 0% | – | – | – | 12% | – | – | – | – | 4% | 4% | 0% | 12% | 0% | 0% | 0% | 0% | –
Cn1cc(-c2ccc3c(c2)CCN3C(=O)Cc2ccccc2Cl)c2c(N)ncnc21 [GSK2608885] | – | 64% | – | – | – | 29% | – | – | – | – | 95.3% | 30% | 13% | 8% | 8% | 2% | 12% | 34% | –
CC(C)(C)n1cnc2c(N)ncnc21 [SKF-97359] | – | 0% | – | – | – | 0% | – | – | – | – | 9% | 44% | 0% | 6% | 0% | 0% | 27% | 0% | –
O=C(NCCNc1ccnc(Nc2ccc(F)cc2)n1)c1cc2ccccc2s1 [GSK1379874] | – | 0% | – | – | – | 0% | – | – | – | – | 0% | 0% | 0% | 8% | 0% | 0% | 15% | 0% | –
Cl.Cl.Cl.Fc1ccc(-c2ncn(C3CCNCC3)c2-c2ccnc(Nc3ccccc3)n2)cc1 [SB-238039] | 82% and 69% | 0% | 12% and 46% | 44% and 0% | 22% and 0% | 0% | 43% and 30% | 6% and 0% | 0% and 22% | 4% and 10% | – | – | – | – | – | – | – | – | –
COc1ccc(Nc2nccc(N3CCC(NC(=O)Nc4cc(C)ccc4C)C3)n2)cc1 (stereo not drawn) [GSK1379741] | – | 1% | – | – | – | 0% | – | – | – | – | 0% | 0% | 0% | 11% | 0% | 0% | 0% | 0% | –
c1ccc(-c2n[nH]cc2-c2ccnc3ccccc23)nc1 [GW271431] | – | 13% | – | – | – | 15% | – | – | – | – | 5% | 2% | 0% | 9% | 12% | 24% | 20% | 31% | –

Structure (SMILES) | %Inh (MST1; 1 µM) | %Inh (MST2) | %Inh (MST3; 1 µM) | %Inh (MST4; 1 µM) | %Inh (MTOR; 1 µM) | %Inh (MUSK) | %Inh (MYLK2; 1 µM) | %Inh (MYLK4; 1 µM) | %Inh (MYLK; 1 µM) | %Inh (MYO3A; 1 µM) | %Inh (MST1) | %Inh (MST3) | %Inh (MST4) | %Inh (MTOR) | %Inh (MYLK2) | %Inh (MYLK4) | %Inh (MYLK) | %Inh (MYO3A) | %Inh (MUSK; 1 µM)
Fc1ccc(-c2ncn(CCCN3CCOCC3)c2-c2cccnc2)cc1 [SB-211743] | – | 40% | – | – | – | 20% | – | – | – | – | 12% | 0% | 0% | 0% | 1% | 0% | 0% | 0% | –
C[C@@H](Oc1cc(-n2cnc3ccc(NC(=O)NC(C)(C)C)cc32)sc1C(N)=O)c1ccccc1Cl [GSK346294] | – | 0% | – | – | – | 6% | – | – | – | – | 12% | 13% | 0% | 31% | 0% | 1% | 23% | 35% | –
Cc1nnc(-c2ccc3ncc(-c4ccc(S(C)=O)cc4)n3c2)o1 (stereo not drawn) | – | 0% | – | – | – | 0% | – | – | – | – | 0% | 14% | 0% | 29% | 8% | 5% | 18% | 0% | –
COc1cc2c(cc1OCCN1CCN(C)CC1)ncc1c3ccc(C#N)cc3[nH]c21 | – | 30% | – | – | – | 0% | – | – | – | – | 0% | 36% | 0% | 38% | 72% | 75% | 26% | 0% | –
Cc1cccc(-c2nc(-c3ccc(S(C)(=O)=O)cc3)sc2-c2ccncc2)c1 | – | 0% | – | – | – | 0% | – | – | – | – | 5% | 5% | 0% | 0% | 0% | 0% | 6% | 7% | –
COC(=O)Nc1nc2cc(Oc3ccc(NC(=O)Nc4cc(F)ccc4F)cc3)ccc2[nH]1.Cl [GW701424] | – | 0% | – | – | – | 99.1% | – | – | – | – | 0% | 6% | 0% | 15% | 0% | 0% | 0% | 33% | –
COc1ccc(Nc2ncc(C#N)c(Nc3ccccc3C(N)=O)n2)cc1N1CCN(C)CC1.Cl [GSK1558669] | – | 51% | – | – | – | 80% | – | – | – | – | 98.3% | 95.5% | 99.4% | 0% | 98.2% | 98.2% | 99.4% | 76% | –
CN1c2ccc(CNc3ccc(F)cc3)cc2-c2c(cnn2C)S1(=O)=O | – | 0% | – | – | – | 0% | – | – | – | – | 0% | 0% | 0% | 24% | 0% | 0% | 4% | 0% | –
NS(=O)(=O)CCc1cccc(Nc2nccc(-c3c(-c4cccc(NC(=O)c5c(F)cccc5F)c4)nn4ccccc34)n2)c1 [GSK336735] | – | 74% | – | – | – | 40% | – | – | – | – | 94.9% | 13% | 0% | 8% | 0% | 0% | 14% | 26% | –
O=c1cc(N2CCOCC2)nc2n(Cc3cccc(F)c3)ccn12 [GSK2297430] | – | 0% | – | – | – | 3% | – | – | – | – | 23% | 3% | 0% | 52% | 0% | 0% | 4% | 0% | –
Cl.Nc1ncnc2occ(-c3ccc(NC(=O)Nc4cc(C(F)(F)F)ccc4F)cc3)c12 [SB-707548] | – | 26% | – | – | – | 100% | – | – | – | – | 50% | 52% | 8% | 16% | 37% | 26% | 21% | 96.6% | –
O=C(Nc1n[nH]c2cc(-c3cccc(F)c3)ccc12)C1CC1 [SB-735464] | – | 0% | – | – | – | 0% | – | – | – | – | 11% | 17% | 17% | 0% | 77% | 6% | 2% | 3% | –
O=C1NC(=O)C(N2CCc3ccccc32)=C1c1cccc(Cl)c1 [SB-408010] | – | 63% | – | – | – | 0% | – | – | – | – | 0% | 4% | 0% | 0% | 0% | 0% | 8% | 9% | –
c1ccc(-c2cc(-c3c[nH]nc3-c3ccccn3)ccn2)cc1 [GW576604] | – | 0% | – | – | – | 0% | – | – | – | – | 0% | 0% | 0% | 10% | 3% | 0% | 6% | 18% | –
Nc1nc(-c2ccc3c(N)n[nH]c3c2)cc(N2CCCC2)n1 [GSK2227430] | – | 0% | – | – | – | 0% | – | – | – | – | 0% | 0% | 0% | 0% | 0% | 2% | 9% | 0% | –
O=C(NCCNc1ccnc(Nc2ccc(F)cc2)n1)Nc1ccccc1F [GSK1379880] | – | 0% | – | – | – | 5% | – | – | – | – | 0% | 0% | 0% | 10% | 1% | 0% | 9% | 0% | –
